31 molecules from PubChem BioAssay (NCATS) can be followed below.

A number with no mark means an inactive call. Active and inactive are the calls of the source. Calls come from the whole dose curve; as a rule, active = well fitted curve in the direction sought with a large enough effect; inconclusive = small, poorly fitted or top-dose-only effect, or another doubt; inactive = no such curve, though single readings can be large or run the other way.

The target of this experiment is Alpha-galactosidase (Coffea arabica) (UniProt Q42656). Put plainly: Counterscreen for Glucocerebrosidase Inhibitors: qHTS Assay for Coffee Bean alpha-Galactosidase at pH 4.5 (AID 957).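 Note: plate controls were enzyme alone for no effect and no enzyme for full effect.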 Conditions: purified coffee bean alpha-galactosidase, fluorogenic substrate; series mostly up to 76.9 µM; activity change, negative = inhibition: at the top concentration. The gist of the method: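 Coffee bean alpha-galactosidase 2 nM, substrate 4-MU-alpha-Gal 80 uM, pH 4.5 citrate/Tween-20, 20 min RT. Cpd titration 0.7 nM–77 uM. Stop pH 10, fluorescence 365/440 nm; Hill-equation AC50.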
Sequence of Alpha-galactosidase (Coffea arabica) (Q42656 whole entry, looked up): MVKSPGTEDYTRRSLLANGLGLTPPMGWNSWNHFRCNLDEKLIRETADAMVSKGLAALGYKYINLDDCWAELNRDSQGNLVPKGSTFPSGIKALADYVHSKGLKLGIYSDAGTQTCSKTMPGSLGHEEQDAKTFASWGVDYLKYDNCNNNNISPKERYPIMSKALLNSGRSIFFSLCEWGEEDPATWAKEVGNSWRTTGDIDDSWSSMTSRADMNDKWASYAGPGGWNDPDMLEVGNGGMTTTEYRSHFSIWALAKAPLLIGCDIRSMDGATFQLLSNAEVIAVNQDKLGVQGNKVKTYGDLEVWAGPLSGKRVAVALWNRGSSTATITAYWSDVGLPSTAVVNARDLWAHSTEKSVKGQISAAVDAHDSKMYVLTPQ
Consider `Cc1cn[nH]c1`, for which the “activity change, negative = inhibition” value is 1.91%.
Same read-out and setting: in the case of `COc1ccc(Cl)cc1C(=O)NCCc1ccc(S(=O)(=O)NC(=O)NC2CCCCC2)cc1` it was 1.42%; in that of `CN1CCC(=C2c3ccccc3C=Cc3ccccc32)CC1`, -5.63%; in that of `NNc1nncc2ccccc12`, 0.127%.
Regarding `Nc1nc(N)c2nc(-c3ccccc3)c(N)nc2n1`, the “activity change, negative = inhibition” value was 114%.
Turning to `Clc1ccc(C(c2ccccc2Cl)C(Cl)Cl)cc1` (stereo unspecified), the “activity change, negative = inhibition” value was -2.22%.
Same read-out and setting: the same measure for `OCCN1CCN(CCCN2c3ccccc3Sc3ccc(Cl)cc32)CC1`: 0.188%; for `Cc1ccc(S(=O)(=O)NC(=O)NN2CCCCCC2)cc1`: -1.24%.
Same read-out and setting: in the case of `Cc1nc2n(c(=O)c1CCN1CCC(c3noc4cc(F)ccc34)CC1)CCCC2` it was 0.568%; in that of `O=c1[nH]c2ccccc2n1C1CCN(CCCC(c2ccc(F)cc2)c2ccc(F)cc2)CC1`, -11.5%.
Same read-out and setting: the same measure for `CN1CCN(C2=Nc3cc(Cl)ccc3Nc3ccccc32)CC1`: -1.37%; for `Cc1ccc(S(=O)(=O)N[C@@H](CCCCN)C(=O)CCl)cc1`: 0.587%.
On to `CC[N+](C)(C)c1cccc(O)c1`, for which the “activity change, negative = inhibition” value was -2.86%.
As to `CC[N+](CC)(CC)CC`, the “activity change, negative = inhibition” value is -1.09%.
The same measure, in the same setting: the same measure for `N=c1nc(N2CCCCC2)cc(N)n1O`: 3.33%.
Take `CCCN1CCC[C@@H]2Cc3[nH]ncc3C[C@H]21`: the molecule was called inactive.
As for `C[C@](N)(Cc1ccc(O)c(O)c1)C(=O)O`, the “activity change, negative = inhibition” value was -3.19%.
For the molecule `NC(=O)OCC(COC(N)=O)c1ccccc1`, the “activity change, negative = inhibition” value is -1.43%.
On the same count and under the same terms, the same measure for `CCCNC(=O)NS(=O)(=O)c1ccc(Cl)cc1`: 1.06%.
Take `CC(=O)CCCCn1c(=O)c2c(ncn2C)n(C)c1=O`: the “activity change, negative = inhibition” value is 2.02%.
Regarding `O=c1n(CCCN2CCN(c3cccc(Cl)c3)CC2)nc2ccccn12`, the “activity change, negative = inhibition” value is 4.05%.
On the same count and under the same terms, the same measure for `NCC(CC(=O)O)c1ccc(Cl)cc1` (stereo unspecified): -1.12%; for `CNCCCC1c2ccccc2C=Cc2ccccc21`: -0.859%; for `CN[C@H]1CC[C@@H](c2ccc(Cl)c(Cl)c2)c2ccccc21`: -1.65%.
Same read-out and setting: in the case of `COc1ccccc1N1CCNCC1` it was -1.54%.
As to `N[C@@H]1CONC1=O`, the result was inactive.
Take `CN(C)CCC=C1c2ccccc2CCc2ccccc21`: the “activity change, negative = inhibition” value was -4.09%.
Still for that read-out and setting: in the case of `CCCN1CCC[C@@H]2Cc3nc(N)ncc3C[C@H]21` it was -0.496%; in that of `O=C1NC(=O)C(c2ccccc2)(c2ccccc2)N1`, 2.71%.
Consider `Nc1ncn([C@@H]2O[C@H](CO)[C@@H](O)[C@H]2O)c(=O)n1`, for which the “activity change, negative = inhibition” value is -0.98%.
As to `NC12CC3CC(CC(C3)C1)C2`, the “activity change, negative = inhibition” value was 2.81%.
